# Laboratory results published in PubChem BioAssay AID1063 (University of Pittsburgh Molecular Library Screening Center, 2008).
# The whole screen tested about 200,000 compounds, of which about 18,000 (9%) were called active. No stated cut-off is given here; in the data, active means inhibition above about 50%; inactive means the rest. What follows is part of a selection rich in actives, with near analogues and random picks from the rest.
# Experiment: Leishmania major promastigote growth inhibition, primary screen (AID 1063);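 further: promastigotes grown with compound for 44 hours at 28 °C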
# Conditions: Leishmania major promastigotes, resazurin fluorescence viability; at 10 µM; active compounds read high
row,SMILES,inhibition
1,COc1ccccc1CNCc1cccs1,7.82% (inactive)
2,CCN(CC)CCNCc1ccc(OCc2ccc(Cl)nc2)c(OC)c1,-3.17% (inactive)
3,COc1ccc(N/N=C2/CCCCC2=O)cc1,67.6% (active)
4,CC1(C)C(=O)Nc2ccccc2N1C(=O)COC(=O)Cn1cnc2ccccc2c1=O,-3.68% (inactive)
5,O=C(CCCN1C(=O)/C(=C\c2ccco2)SC1=S)Nc1cccc2ccccc12,30.1% (inactive)
6,O=C(/C=C\NCC(=O)c1ccccc1)c1ccccc1,2.41% (inactive)
7,O=C(NC1CC1)c1ccc(-c2ccccc2)cc1,6.37% (inactive)
8,C=CCNCCCCOc1ccccc1,34.8% (inactive)
9,COc1ccc(-c2nc3ccccc3n2CCC(C)C)cc1OC,66.8% (active)
10,O=C(c1ccc2c(c1)C(=O)N(c1ccc(Cl)cc1)C2=O)N1CCN(c2ccccn2)CC1,-5.18% (inactive)
11,CCNC(=O)NNC(=O)C1CC(c2cccs2)=NO1 (configuration not stated),-8.39% (inactive)
12,O=C(Nc1cc(-c2nn(CC(=O)N3CCCCC3)c(=O)c3ccccc23)ccc1N1CCOCC1)c1ccc(Cl)cc1,0.47% (inactive)
13,COC(=O)C1=C(C)N(C)C(C)=C(C(=O)OC)C1c1cccc(Br)c1,52.8% (active)
14,Cc1cccc(C)c1NC(=O)CNC(=O)Cc1ccc(Br)cc1,-3.9% (inactive)
15,COc1ccc(CCn2ccc(O)c(Cc3ccc(Cl)cc3Cl)c2=O)cc1OC,7.61% (inactive)
16,Cc1cccc(NS(=O)(=O)c2ccc(C)c(C(N)=O)c2)c1,-3.69% (inactive)
17,CC(C)n1c(C(O)c2ccccc2)nc2ccccc21 (configuration not stated),5.37% (inactive)
18,O=C(NCCN1CCOCC1)c1c(F)c(F)c(F)c(F)c1F,-4.01% (inactive)
19,Cc1ccccc1CN1C[C@@H]2C[C@@H](c3ccc4nsnc4c3)N3CCC[C@@]23C1=O,78.4% (active)
20,COC(=O)Cn1c(=NC(=O)c2cc(OC)c(OC)c(OC)c2)sc2cc(OC)ccc21,55.3% (active)
21,CCn1c(=S)[nH]c2sc3c(c2c1=O)CCCCC3,-4.76% (inactive)
22,CC(=O)Nc1ccc(OCC(=O)NCc2ccc(C)cc2)cc1,-6.13% (inactive)
23,Oc1ccccc1N1CCN(C(=S)NCc2ccccc2)CC1,-5.57% (inactive)
24,CCOc1ccc(NC(=O)CN(C)CC(=O)Nc2cccc(Cl)c2C)cc1OCC,84.2% (active)
25,CCNC(=O)CC1C(=O)N(c2ccc(OC)cc2)C(=S)N1CCc1ccncc1 (configuration not stated),-4.31% (inactive)
26,O=C(NCCOCc1ccc(Cl)cc1)c1ncn[nH]1,24.4% (inactive)
27,CC(=O)NC1=NN(C(C)=O)C(C)(CCS(=O)(=O)c2ccc(Cl)c(Cl)c2)S1 (configuration not stated),-0.49% (inactive)
